Results: PubChem BioAssay (NCI)
About 83,000 compounds went through this panel and 20% of them were active in at least one assay; those are over-represented in the sample as a whole.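 Negative percent growth values reflect cell death: -40 means 40% of the cells present at the start died, and -100 means all died.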 The source made the active and inactive calls. The calls were made as follows: active = growth percent below 10; inactive = the rest.

Test system: HL-60(TB) leukemia
Assay: NCI-60 one-dose screen, 48 h (100 = growth as untreated, 0 = no growth, -100 = all killed)
Conditions: 10 µM unless noted

Structure (SMILES) | growth
CCCCN1CCN(c2ccc3nc(-c4ccc5nc(-c6ccc(OCC)c(OCC)c6)[nH]c5c4)[nH]c3c2)CC1 | 3.99% (active)
CCN(CC)CCN1C(=O)c2c(c3c4ccccc4[nH]c3c3ccc4ccccc4c23)C1=O | -23.7% (active)
Nc1c(C(=O)c2ccccc2)sc2nc(-c3cccs3)cc(-c3cccs3)c12 | 22% (inactive)
C#Cc1ccc(-n2c(/C=C/c3cc(OC)cc(OC)c3)nc3ncccc3c2=O)cc1 | 68.1% (inactive)
Cc1cccc(C[C@H](NC(=O)Nc2ccc(Cl)cc2F)C(=O)N[C@@H]2C(=O)N3C[C@H](OC(=O)CCN(C)C)C[C@H]3C(=O)N3CCCC[C@H]3C(=O)N[C@@H](C)C(=O)N3C[C@H](C)C[C@H]3C(=O)O[C@H]2C)c1 | 16.3% (inactive)
NC(CCl)=NCC12CC3CC(CC(C3)C1)C2 | -30.2% (active)
N[C@H](C(=O)O)[C@@H]1CC(Cl)=NO1 | 34.9% [20 µM] (inactive)
COc1cc(N)c2nccc(C)c2c1OC | 96.2% (inactive)
COc1ccc(-c2nc(SC)nc(N3CCOCC3)c2C#N)cc1 | 94% (inactive)
CCN(CC)c1ccc(/C=N/NC(=O)c2ccc(Nc3ccnc(C(F)(F)F)c3)cc2)c(O)c1 | 53.2% (inactive)
CC1=NN(c2cccc(S(N)(=O)=O)c2)C(=O)C1 | 124% (inactive)
O=C(NC(Cc1ccc(O)cc1)C(=O)N=Nc1c(O)[nH]c2ccccc12)c1ccccc1 (stereo not given) | 101% (inactive)
Nc1nc(Nc2ccccc2)c2ncn(Cc3cc4c(cc3Br)OCO4)c2n1 | -11.7% (active)
CCOC(=O)c1c2c(n(-c3ccc(C#N)cc3)c1-c1ccccc1)C=CCC2 | 82.9% (inactive)
CNC(=O)c1ccccc1Oc1nc(Nc2cc(OC)c(OC)c(OC)c2)ncc1Br | 53.2% (inactive)
O=C(NNc1ccccc1)C1CCCN1 (stereo not given) | 9.36% (active)
CC(=O)/C(=C/c1ccccc1)C(=O)CC(C)C | 38.8% (inactive)
CC(C)C(=O)c1ccc(Cl)s1 | 99.9% (inactive)
COc1cc(OC)cc(-c2ccc(-c3ccc(C(=N)N)cn3)s2)c1 | -25.4% (active)
COc1cccc(-c2cc(-c3cccc(NS(C)(=O)=O)c3)nc(N)c2C#N)c1O | 2.21% (active)

Structure (SMILES) | growth
CC1(C)CC2=C3C=C[C@@H]4[C@@]5(C)CC[C@H](O)C(C)(C)[C@@H]5CC[C@@]4(C)[C@]3(C)CC[C@@]2(C(=O)O)CC1=O | 39% (inactive)
CC1(C)CC[C@]2(C(=O)N3CCNCC3)CC[C@]3(C)C(=CC[C@@H]4[C@@]5(C)CCC(=O)C(C)(C)[C@@H]5CC[C@]43C)[C@@H]2C1 | 102% (inactive)
Cc1ccc(C2NC(=S)N3C(c4ccc(C)cc4)NC(=S)N23)cc1 (stereo not given) | -23.9% (active)
CCc1ccc(-c2ccc(COc3ccc(CC4SC(=O)NC4=O)cc3)cc2)cc1 (stereo not given) | 88.1% (inactive)
NC(=S)Nc1cccc(O)c1 | 98.6% (inactive)
c1ccc2cc(C[n+]3ccn(CCCCCCn4cc[n+](Cc5ccc6ccccc6c5)c4)c3)ccc2c1 | 87.9% (inactive)
COc1ccc(C(=O)c2cc(C)c(OC)c(C)c2)c(OC)c1OC(=O)C(Cl)Cl | -35.7% (active)
CCOc1ccc(NC(=O)c2ccoc2COc2ccccc2)cc1 | 100% (inactive)
O=C1C2CC=CCC2C(=O)N1CNc1ccc(Cl)cc1 (stereo not given) | 52.9% (inactive)
O=C(O)CCCn1c(SCc2c(Cl)cccc2Cl)nc2ccsc2c1=O | -4.86% (active)
O=[N+]([O-])c1ccc2c(c1)Cc1ccccc1-2 | 87% (inactive)
COCCc1n(Cc2ccc3ccccc3c2)c2ccccc2[n+]1Cc1ccc2ccccc2c1 | -62.4% (active)
C[N+](C)(C)c1ncnc2[n-]cnc12 | 103% (inactive)
CN(C)CCCC1(c2ccc(F)cc2)OCc2cc(-c3ccc(C(F)(F)F)nc3)ccc21 (stereo not given) | 43.1% (inactive)
COc1cc2ncn3c(=O)c4c5c(sc4nc3c2cc1OC)CCCCC5 | 100% (inactive)
O=C1/C(=C/c2cc(F)cc(F)c2)Cc2cc(F)cc(F)c21 | 122% (inactive)
Cc1cccc(CN(Nc2ccccc2)c2ccccc2)n1 | 91.9% (inactive)
CCSCC1CC(O)(c2ccccc2)CC(c2ccc(F)cc2)O1 (stereo not given) | -31.9% (active)
COc1ccc(-c2[nH]c3ccccc3c2/C=C(\C#N)S(=O)(=O)c2ccccc2)cc1 | -28.4% (active)
CCN=C1C=CC(=C(c2ccc(N(CC)CC)cc2)c2ccc(N(CC)CC)cc2)c2ccccc21 | -31.1% (active)
